Shown are actives, neighbours in structure and some others; about 7.3% of the full set was active somewhere.
VACV Venus inh: inhibitors of vaccinia virus (Venus reporter) | Vaccinia virus Venus reporter expression, fluorescence | Potency, µM (series often up to 36.5 µM), without a hit: top-dose activity change, negative = inhibition, actives largely listed as inhibitors | 330,000 compounds, 0.46% hits | AID 720580; calls by dose curve; tested in A549 cells; note: potency is the fitted concentration of half-maximal effect; nearly all actives have a fitted effect of over 30% in size
Vaccinia mCherry: inhibitors of vaccinia virus infection (mCherry reporter signal); Vaccinia virus mCherry reporter infection, fluorescence; Potency, µM (doses to about 36.5 µM), inactives show at the highest dose activity change, negative = inhibition, actives largely listed as inhibitors; 310,000 compounds, 0.63% hits; calls by dose curve; tested in A549 cells; note: potency is the fitted concentration of half-maximal effect; nearly all actives have a fitted effect of over 35% in size
HCV inh: HCV inhibition | Potency, µM (doses to about 41.8 µM), inactives show at the highest dose activity change, negative = inhibition, most hits filed as inhibitors | AID 651820 | Huh7.5.1 HCVcc-Cre infection, luciferase reporter, 44 h | 340,000 compounds, 3.4% hits; active = well fitted inhibition curve with a large enough effect; inconclusive = small, poorly fitted or top-dose-only effect, or another doubt; inactive = no such curve, though single readings can be large or run the other way; note: potency is the fitted concentration of half-maximal effect
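Cells seeded at 1,000/well and cultured 4 h, then compounds added followed by HCVcc-Cre virus (~0.5 moi). After 44 h further culture, luciferase substrate was added, plates held 15 min at room temperature, and luminescence read for 15 sec.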
FMDV antiviral: antivirals against foot and mouth disease virus; Potency, µM (series often up to 57.9 µM), for the others: at the top dose activity change, negative = inhibition, usual class: inhibitors; FMDV antiviral cell-based qHTS; AID 1159524; 410,000 compounds, 1.2% hits; calls by dose curve; tested in HEK293T cells; note: read-out not given here; potency is the fitted concentration of half-maximal effect; nearly all actives have a fitted effect of over 45% in size
HCMV antiviral: inhibitors of human cytomegalovirus | 410,000 compounds, 4.5% hits | HFF cells, HCMV-luciferase reporter, 72 h; stronger effect = lower value | AID 1259415 | activity change, negative = inhibition, % at 57.5 µM; in the data active = activity change below about -60%; inconclusive = no clear call, values can overlap the other calls; inactive = above about -39%
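After 16 h attachment at 37C, HFF cells received test compound and HCMV-luciferase (1 PFU/cell); reporter luminescence read 72 h later, data normalized against buffer-only and known inhibitor Salinomycin.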
* = called active by the depositor; i = inactive; ? = inconclusive; / = no result shown; ! = repeats disagree. % is set by controls: 0 for no effect and ±100 for the full control effect.

SMILES | VACV Venus inh | Vaccinia mCherry | HCV inh | FMDV antiviral | HCMV antiviral
Nc1ccc(C(=O)NN2C(=O)[C@H](Cl)C2c2ccc(Cl)cc2)cc1 (some centres undefined) | ? | ? | 10µM* | ? | -7
O=C(Nc1nc(-c2ccccc2)cs1)C1CCCN(S(=O)(=O)c2ccccc2)C1 (centres undefined) | -23% | ? | 5µM* | 10µM* | ?
Cc1cccc(-c2nc(C#N)c(N3CCCCCC3)o2)c1 | -13% | i | 25µM* | / | -8
Cc1ccc(CCNC(=O)Cn2ncc3c([nH]c4ccc(C)cc43)c2=O)cc1 | -4% | -6% | / | 0% | 4
O=C(Oc1c(Cl)cc(Cl)c2cccnc12)N1CCOCC1 | / | / | 0% | 0% | -17
CCCCc1nc2ccccc2c(NC(=O)CNC(C)(C)C)c1CCC | -13% | -24% | ? | -19% | -21
N#Cc1ccc(CSc2nnc(-c3c[nH]c4ccccc34)n2-c2ccccc2)cc1 | ? | ? | ? | ? | -64*
c1ccc2sc(N3CCCN(Cc4nc(-c5cnccn5)no4)CC3)nc2c1 | -17% | -21% | ? | -19% | -79*
CN1C(=CC=C2C=C(I)C(=O)C(I)=C2)C(C)(C)c2ccccc21 | 480% | 198% | -24% | 22µM* | -77*
CN(Cc1ccccc1)C(=O)[C@H](Cc1ccc2ccccc2c1)NC(=O)[C@@H]1C[C@@H](O)CN1C(=O)c1cn(C)c2ccccc12 | / | / | / | 28% | /
COc1ccc(-c2noc(-c3ccco3)n2)cc1OC | -14% | i | 11µM* | 29% | 130
COC(=O)c1cc(C)sc1NC(=O)CN1CCN(C(=O)C2CCCO2)CC1 (centres undefined) | -1% | -6% | 12% | -16% | -20
CC(C)CCN(C(=O)Nc1ccc(Cl)c(Cl)c1)C1CCN(C(C)C)CC1 | -20% | -21% | / | -13% | -15
CCCCN1C[C@H](CO)Oc2cccc(F)c2S1(=O)=O | -8% | i | 0.56µM* | -6% | 9
COc1ccc(Nc2c3c(nc4ccc(NC(=O)c5ccc(F)cc5)cc24)CCCC3)cc1OC | -21% | -16% | / | -16% | -39
CCN(CC)Cc1ccc(NC(=O)c2sc3cc(Cl)ccc3c2Cl)cc1 | ? | ? | ? | ? | -104*
Cc1ccc(-c2nc3cc(C)ccc3o2)cc1 | -2% | -11% | 1% | 10µM* | 44
O=C(NCc1nnc(SCc2ccccc2)n1-c1ccc(F)cc1)C12CC3CC(CC(C3)C1)C2 | ? | -5% | ? | 25µM* | 20
Cc1ccc(OCC(=O)Nc2cccc(-c3nc4ccccc4o3)c2C)cc1C | -10% | -19% | / | -16% | -60*
CCCCCc1c(-c2cccc(F)c2)ncn1CCc1ccccc1OC | -20% | -24% | / | 22µM* | ?
O=C(O)/C(=C\c1cccc(OCc2ccccc2)c1)c1ccc(F)cc1 | -14% | -12% | -3% | -7% | -20
CC(C)C1CC(CCNCc2ccc(N(C)C)cc2)(c2ccccc2)CCO1 (centres undefined) | 1% | ? | 11µM* | -23% | ?
OCCC1CN(Cc2cnc(-c3ccc(Cl)cc3)nc2)CCN1C1CCCCC1 (centres undefined) | / | / | 13µM* | -13% | ?
COc1ccccc1/C=C(/NC(=O)c1ccccc1)C(=O)NCCN1CCOCC1 | -11% | -1% | 14% | -16% | -19
Cc1ccc2nc(NC(=O)c3cccc(-c4cc5ccccc5oc4=O)c3)sc2c1 | -3% | i | 8.9µM* | / | -89*
SMILES | VACV Venus inh | Vaccinia mCherry | HCV inh | FMDV antiviral | HCMV antiviral
CCCNC(=O)CCn1nc(-c2ccc(Cl)cc2)c2ccccc2c1=O | -7% | 0% | -12% | -9% | -24
CC(Nc1nc(-c2ccc3c(c2)NC(=O)CO3)cs1)c1ccccc1 (centres undefined) | -24% | -26% | 11µM* | -17% | ?
O=C(/C=C/Sc1ccc(C(F)(F)F)cn1)c1ccccc1 | / | / | 10µM* | 12% | 51
Cc1cccc(CNc2ncnc3ccc(-c4ccoc4)cc23)c1 | -16% | ? | / | ? | 14
CCOC(=O)C(CNc1ccc(OCc2ccccc2)cc1)NC(=O)c1ccccc1 (centres undefined) | / | / | / | / | 22
CCOc1ccc(NC(=O)CSC2=NN3CCCC(=O)N=C3S2)cc1 | / | / | -20% | 12% | -9
O=C(Nc1ccc2c(c1)CCC2)c1c(F)cccc1Cl | -2% | i | 10% | 31% | -61*

Screening data (PubChem BioAssay)
